Drawing on PubChem BioAssay, this text covers composite z-score and z-score for five compounds.

Active and inactive are the calls of the source. Unless noted, the rule behind the calls is not given here.

Experiment [1] is described as follows: compounds binding Alexa647 anti-His antibody – biochemical, small-molecule microarray, 635 nm fluorescence, artefact control for SMM control protein annotation, primary screen (AID 1128).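 Note: score merges feature fluorescence with signal-to-noise for each printed compound spot.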 The note with it: higher = more signal.
For experiment [2], the system named is Human papillomavirus type 1a E7 protein (residues 1-88). Briefly: HPV1a E7 small-molecule binders, primary screen, biochemical, small-molecule microarray, residues 1-88, 635 nm (AID 1129). As to conditions: small-molecule microarray binding, fluorescence 635 nm; higher = more signal.
Experiment [3] concerns the target Focal adhesion kinase 1 (Homo sapiens) (UniProt Q05397). Briefly: PTK2 protein binding on printed compound slides – biochemical, small-molecule microarray, 635/667 nm fluorescence, BSA, DTT, primary screen (AID 1130).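 Note: composite of spot emission at 667 nm and signal to noise over triplicate slides.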 The note with it: 635 nm fluorescence, higher = more signal.
The test system of experiment [4] is Fibrinogen (Alexa647-labelled). As to the kind of experiment: Alexa647-fibrinogen binding to printed small molecules – biochemical, small-molecule microarray, 635/667 nm fluorescence, artefact control for SMM control-protein annotation, profiling panel (AID 1131).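 Note: z-score merges 667 nm fluorescence with per-spot signal-to-noise over triplicate slides.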 As to conditions: fibrinogen-A647 binding fluorescence, higher = more signal.
The target in experiment [5] is Follistatin (Homo sapiens) (UniProt P19883). Briefly: FST protein binding to printed compounds – biochemical, small-molecule microarray, 635/667 nm fluorescence, primary screen (AID 1132). As to conditions: 635 nm fluorescence, higher = more signal.
Chain of Follistatin (Homo sapiens) (P19883 whole entry, looked up): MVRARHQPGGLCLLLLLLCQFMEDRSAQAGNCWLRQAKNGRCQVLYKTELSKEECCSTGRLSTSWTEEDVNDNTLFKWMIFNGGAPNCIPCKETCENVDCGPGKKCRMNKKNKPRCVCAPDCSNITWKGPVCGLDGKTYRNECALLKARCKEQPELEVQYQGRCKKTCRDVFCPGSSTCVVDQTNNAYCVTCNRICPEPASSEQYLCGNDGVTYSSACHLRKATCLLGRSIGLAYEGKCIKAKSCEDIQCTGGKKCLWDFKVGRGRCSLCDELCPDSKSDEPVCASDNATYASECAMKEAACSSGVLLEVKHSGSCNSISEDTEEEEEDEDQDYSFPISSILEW
Experiment [6] addresses Fibroblast growth factor 2 (Homo sapiens) (UniProt P09038). As to the kind of experiment: basic fibroblast growth factor binding to printed compounds – biochemical, small-molecule microarray, 635/667 nm fluorescence, primary screen (AID 1133). The note with it: FGF2, fluorescence 635/667, higher = more signal.
The nature of experiment [7]: JC-1 mitochondrial potential readout, lung cancer cells – cell-based, A549, JC-1 fluorescence, basal, 24 h, 100 nL, profiling panel (AID 1138).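 Note: A549 lung adenocarcinoma cells under basal conditions with no added stimulus; test concentration not given here.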 As to conditions: higher = more signal.
In a further experiment the test system is Lefty1. Briefly: Lefty1 protein binding to printed compounds – biochemical, small-molecule microarray, 635/667 nm fluorescence, primary screen (AID 1139). The note with it: fluorescence 635/667, higher = more signal.
Experiment [8] deals with wheat germ agglutinin (Triticum aestivum), Alexa647-labelled. Briefly: Alexa647-WGA lectin binding to printed small molecules – biochemical, small-molecule microarray, 635/667 nm fluorescence, artefact control for SMM control-protein annotation, profiling panel (AID 1140).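 Note: score merges 667 nm feature emission with signal to noise over triplicate slides.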 The note with it: WGA-A647 binding, 635 nm fluorescence, higher = more signal.
The target in experiment [9] is Luciferin 4-monooxygenase (Photinus pyralis) (UniProt P08659). As to the kind of experiment: inhibition of purified Photinus pyralis luciferase – biochemical, luminescence, purified enzyme, 2006 set, primary screen (AID 1141).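 Note: cell-free assay with purified firefly luciferase at 100 ng per well in PBS; test concentration not given here.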 The note with it: purified firefly luciferase, SteadyGlo luminescence, 30 min; higher = more signal, called active from +8 up or from −8 down.
Chain of Luciferin 4-monooxygenase (Photinus pyralis) (P08659 whole entry, looked up): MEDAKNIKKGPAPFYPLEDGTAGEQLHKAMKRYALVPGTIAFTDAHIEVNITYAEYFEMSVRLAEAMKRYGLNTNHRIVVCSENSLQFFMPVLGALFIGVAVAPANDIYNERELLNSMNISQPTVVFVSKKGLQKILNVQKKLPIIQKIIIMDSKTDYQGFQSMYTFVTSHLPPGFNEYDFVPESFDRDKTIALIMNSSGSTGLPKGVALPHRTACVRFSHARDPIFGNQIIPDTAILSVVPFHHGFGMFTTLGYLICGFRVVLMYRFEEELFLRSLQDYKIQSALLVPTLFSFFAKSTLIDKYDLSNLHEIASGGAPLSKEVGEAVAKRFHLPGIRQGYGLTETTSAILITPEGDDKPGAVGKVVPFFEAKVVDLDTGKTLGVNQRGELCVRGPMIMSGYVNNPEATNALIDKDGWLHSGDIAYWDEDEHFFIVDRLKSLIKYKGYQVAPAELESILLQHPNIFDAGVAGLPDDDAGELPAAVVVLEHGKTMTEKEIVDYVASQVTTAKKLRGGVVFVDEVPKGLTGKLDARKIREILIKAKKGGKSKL

The subject of experiment [10] is Wnt5a (protein binding on small-molecule microarray). As to the kind of experiment: small molecules binding Wnt5a protein – biophysical, small-molecule microarray, 635/667 nm fluorescence, primary screen (AID 1142).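 Note: fluorescence read at 667 nm with signal to noise per printed feature.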 As to conditions: 635 nm fluorescence, higher = more signal.
Experiment [11] is described as follows: ATP-based viability of Huh7 replicon cells – cell-based, CellTiter-Glo luminescence, basal, 48 h, cytotoxicity control for HCV replication inhibitor project, primary screen (AID 1143).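 Note: Huh7 hepatoma cells carrying a hepatitis C replication reporter with no stimulus; test concentration not given here.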 As to conditions: higher = more signal, called active from +8 up or from −8 down.
Experiment [12] is described as follows: Pseudomonas biofilm growth suppression – PAO1 strain, BacTiter-Glo luminescence, LB-PBS, primary screen (AID 1144). The note with it: P. aeruginosa PAO1 biofilm, 12 h, higher = more signal.
A short description of experiment [13]: basal CRE-LacZ reporter activity in PC12 – cell-based, unstimulated, primary screen (AID 1145). The note with it: no forskolin, luminescence, 4.5 h, higher = more signal, called active from +8 up or from −8 down.
Experiment [14] is described as follows: forskolin-driven CRE-LacZ activity in PC12 – cell-based, CRE-LacZ reporter, forskolin-stimulated, primary screen (AID 1146).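 Note: PC12 cells with 6xCRE LacZ reporter stimulated by forskolin 10 µM; beta-galactosidase reporter signal reflecting CREB driven transcription.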 The note with it: luminescence, 4.5 h, higher = more signal, called active from +8 up or from −8 down.
For experiment [15], the target named is Streptavidin (Streptomyces avidinii) (UniProt P22629). As to the kind of experiment: compounds binding control protein streptavidin – biophysical, small-molecule microarray, 635/667 nm fluorescence, artefact control for SMM compound annotation, primary screen (AID 1147).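 Note: signal reflects streptavidin binding to arrayed compounds as a control protein.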 As to conditions: higher = more signal.
Chain of Streptavidin (Streptomyces avidinii) (P22629 whole entry, looked up): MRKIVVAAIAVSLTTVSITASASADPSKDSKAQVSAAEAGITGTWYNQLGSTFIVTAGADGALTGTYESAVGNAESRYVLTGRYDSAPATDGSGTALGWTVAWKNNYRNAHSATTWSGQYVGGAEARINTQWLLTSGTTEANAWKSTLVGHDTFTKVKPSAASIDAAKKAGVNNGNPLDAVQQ
Experiment [16] can be described thus: probe aInhba binding on compound microarray – biochemical, small-molecule microarray, 635/667 nm fluorescence, primary screen (AID 1148).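 Note: score merges 667nm spot fluorescence with signal-to-noise for antibody binding to printed compounds.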 As to conditions: higher = more signal.
Experiment [17] deals with Torsin-1A (Homo sapiens) (UniProt O14656). Briefly: TOR1A wild-type binding on microarray – cell lysate, small-molecule microarray, lysate, 635/667 nm, primary screen (AID 1149). The note with it: COS7 hTOR1A-WT lysate, 635 nm fluorescence, higher = more signal.
Chain of Torsin-1A (Homo sapiens) (O14656 whole entry, looked up): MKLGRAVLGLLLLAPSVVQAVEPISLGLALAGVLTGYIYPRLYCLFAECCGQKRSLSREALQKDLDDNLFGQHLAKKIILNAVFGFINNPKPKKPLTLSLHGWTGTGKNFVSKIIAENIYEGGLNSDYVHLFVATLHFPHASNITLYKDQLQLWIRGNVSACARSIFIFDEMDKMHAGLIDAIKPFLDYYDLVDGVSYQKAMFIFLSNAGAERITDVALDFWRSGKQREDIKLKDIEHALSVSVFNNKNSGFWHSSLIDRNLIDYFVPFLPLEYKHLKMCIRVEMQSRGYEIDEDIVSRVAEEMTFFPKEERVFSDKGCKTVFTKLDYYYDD
Experiment [18] has the same target. Briefly: torsin A mutant lysate binding on microarrays – cell lysate, small-molecule microarray, COS7 lysate, 635/667 nm fluorescence, primary screen (AID 1150).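 Note: score pools 667 nm emission and signal to noise measuring lysate protein binding.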 As to conditions: COS7 hTOR1A mutant lysate, 635 nm fluorescence, higher = more signal.
Experiment [19] relates to Sonic hedgehog protein (Shh). Briefly: Sonic hedgehog microarray binding compounds – biochemical, small-molecule microarray, 635/667 nm fluorescence, primary screen (AID 1151).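 Note: Shh protein binding to compounds spotted on small-molecule microarray slides; score combines spot fluorescence intensity with signal-to-noise across triplicate slides.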 The note with it: 635 nm fluorescence, higher = more signal.

Chain of Fibroblast growth factor 2 (Homo sapiens) (P09038 whole entry, looked up): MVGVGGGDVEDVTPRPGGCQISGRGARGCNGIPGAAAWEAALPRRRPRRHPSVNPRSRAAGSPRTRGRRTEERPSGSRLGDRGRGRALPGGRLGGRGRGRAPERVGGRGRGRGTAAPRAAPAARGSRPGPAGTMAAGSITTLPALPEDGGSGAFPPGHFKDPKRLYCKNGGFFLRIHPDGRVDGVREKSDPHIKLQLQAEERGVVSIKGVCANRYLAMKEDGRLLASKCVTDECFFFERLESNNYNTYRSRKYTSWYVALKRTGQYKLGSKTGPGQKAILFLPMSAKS
Chain of Focal adhesion kinase 1 (Homo sapiens) (Q05397 whole entry, looked up): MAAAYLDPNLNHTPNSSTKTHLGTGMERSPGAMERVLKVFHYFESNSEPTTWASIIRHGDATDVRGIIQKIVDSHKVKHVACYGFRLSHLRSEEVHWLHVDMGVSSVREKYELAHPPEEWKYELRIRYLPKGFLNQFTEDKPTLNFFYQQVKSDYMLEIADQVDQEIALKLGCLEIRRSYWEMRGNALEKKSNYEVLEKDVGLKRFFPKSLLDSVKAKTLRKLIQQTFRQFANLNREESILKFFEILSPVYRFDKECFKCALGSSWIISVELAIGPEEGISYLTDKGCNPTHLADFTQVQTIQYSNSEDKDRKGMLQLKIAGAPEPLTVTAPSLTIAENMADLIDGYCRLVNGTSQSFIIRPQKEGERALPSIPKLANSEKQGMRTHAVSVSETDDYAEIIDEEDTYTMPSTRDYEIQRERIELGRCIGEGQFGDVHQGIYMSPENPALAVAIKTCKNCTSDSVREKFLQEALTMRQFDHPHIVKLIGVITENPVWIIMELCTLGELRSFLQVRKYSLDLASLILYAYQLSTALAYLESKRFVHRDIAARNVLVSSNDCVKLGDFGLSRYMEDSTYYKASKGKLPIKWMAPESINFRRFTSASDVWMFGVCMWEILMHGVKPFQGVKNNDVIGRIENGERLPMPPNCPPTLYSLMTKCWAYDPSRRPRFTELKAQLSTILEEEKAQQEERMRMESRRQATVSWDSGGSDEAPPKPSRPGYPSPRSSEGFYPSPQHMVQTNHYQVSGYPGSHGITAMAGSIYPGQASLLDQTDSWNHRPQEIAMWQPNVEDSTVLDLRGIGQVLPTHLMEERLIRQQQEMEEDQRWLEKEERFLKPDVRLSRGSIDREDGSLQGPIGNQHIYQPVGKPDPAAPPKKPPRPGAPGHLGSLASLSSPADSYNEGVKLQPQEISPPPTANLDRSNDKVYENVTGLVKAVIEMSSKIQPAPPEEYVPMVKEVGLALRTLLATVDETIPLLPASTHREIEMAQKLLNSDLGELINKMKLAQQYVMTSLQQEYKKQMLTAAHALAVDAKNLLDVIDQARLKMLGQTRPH

Turning to `CN1C(=O)C2C=CC(C(O)c3ccc(-c4ccccc4)s3)N(Nc3ccccc3)C2C1=O` (stereo not given), the composite z-score in experiment [1] was 1.33; in [2], 1.19; in [3], 0.283; in experiment [4] it was 0.96; in experiment [5] it was 1.12; in [6], -0.0002. For the same compound, the composite z-score with Lefty1 is -0.304; in [8], 1.07; in experiment [10] it was -0.24; in experiment [15] it was 2.23; in experiment [16], 0.395; with Torsin-1A (Homo sapiens) [17] it was 0.0922. Moreover, the composite z-score is 0.271 with Torsin-1A (Homo sapiens) [18] and -0.212 in experiment [19]. The z-score in experiment [7] is 0.5; in experiment [9], 0.17 (inactive); in experiment [11] it was 0.809 (inactive); in [12], -0.46 (inactive); in [13] it was 0.429 (inactive); in [14], -0.666 (inactive).
`CCC[C@@H]1[C@@H](Sc2ccccc2)[C@@H](C(=O)O)[C@H](c2ccc(C)cc2)N1S(=O)(=O)c1ccc(C)cc1`: the composite z-score in experiment [1] was 0.832; in experiment [2], 1.25; in experiment [3] it was 0.725; in [4], 1.05; in [5] it was 0.769; in experiment [6] it was 0.0754. The composite z-score is 0.717 with Lefty1; 0.774 in experiment [8]; 0.664 in experiment [10]; 1.67 in experiment [15]; 0.0921 in experiment [16]; 0.26 with Torsin-1A (Homo sapiens) [17]. The composite z-score with Torsin-1A (Homo sapiens) [18] was 0.165; in experiment [19], 0.641. Besides, the z-score was -0.61 in experiment [7]; 1.46 (inactive) in experiment [9]; -1.72 (inactive) in [11]; -1.96 (inactive) in experiment [12]; -0.471 (inactive) in experiment [13]; -0.722 (inactive) in [14].
For the compound `COC(=O)[C@@]1(Cc2ccc(OC)cc2)[C@@H]2[C@@H](CC(=O)[C@H]2CC(=O)C(=O)N2CCCC2)CN1C(=O)c1ccccc1`, the composite z-score in [1] was 2.96; in [2], 1.27; in experiment [3] it was 0.888; in [4], 1; in experiment [5], 0.713; in experiment [6] it was -0.256. In addition, the composite z-score in the experiment on Lefty1 was -0.265; in experiment [8], 1.47; in experiment [10] it was 2.07; in experiment [15] it was 1.7; in experiment [16] it was 1.69; with Torsin-1A (Homo sapiens) [17] it was 0.774. Moreover, the composite z-score with Torsin-1A (Homo sapiens) [18] was 1.27; in experiment [19], -0.566. Moreover, the z-score in experiment [7] is 0.483; in [9], 0.596 (inactive); in experiment [11], -2.82 (inactive); in experiment [12] it was -0.98 (inactive); in experiment [13] it was 0.779 (inactive); in experiment [14], -0.013 (inactive).
Consider `O=C1O[C@@H](c2ccccc2)[C@@H](c2ccccc2)N2[C@@H](c3ccc(O)cc3)[C@]3(C(=O)Nc4ccc(C#CC5=CCCCC5)cc43)[C@@H](C(=O)N3CCCCCCC3)[C@H]12`, for which the composite z-score in experiment [1] came to 1.22; in experiment [2] it was 1.06; in experiment [3] it was 0.277; in experiment [4], 0.836; in [5], 1.4; in [6], 1.19. The composite z-score came out at 1.29 in the experiment with Lefty1; 1.32 in experiment [8]; 0.0888 in [10]; 1.1 in [15]; 1.04 in experiment [16]; 1.12 with Torsin-1A (Homo sapiens) [17]. Besides, the figures for the composite z-score (with Torsin-1A (Homo sapiens) [18]; in [19]) were 0.772 and 1.95, respectively. In addition, the z-score in experiment [7] is 1.26; in [9], -3.18 (inactive); in experiment [11], -4.91 (inactive); in experiment [12], -0.815 (inactive); in experiment [13] it was 0.155 (inactive); in [14], -0.782 (inactive).
Consider `CN(C)CCCCNC(=O)[C@H]1C[C@H]2C(=O)N[C@@H](Cc3ccccc3)C(=O)N2[C@H]1c1cccc(OCCO)c1`, for which the composite z-score is 0.807 in experiment [1]; -0.562 in experiment [2]; -0.0598 in experiment [3]; -0.205 in experiment [4]; 1.21 in [5]; 0.694 in [6]. Besides, the composite z-score in the experiment with Lefty1 is 0.365; in experiment [8], -0.0282; in [10], -0.113; in [15], -0.203; in experiment [16], -0.128; in the experiment with Torsin-1A (Homo sapiens) [17] it was -0.163. The composite z-score with Torsin-1A (Homo sapiens) [18] was determined as 0.59; in experiment [19], 0.878. Moreover, the z-score in experiment [7] is -0.0938; in experiment [9] it was 0.801 (inactive); in experiment [11], -0.307 (inactive); in experiment [12] it was -0.584 (inactive); in experiment [13], -1.07 (inactive); in experiment [14], -1.16 (inactive).
